# From ChEMBL document CHEMBL3988442, “University of Dundee, Small-Polar-MMV Screening Library” (2021)
# Out of some 69,000 compounds screened, about 1,000 (1.4%) showed an effect of 50% or more. Shown is part of a subset that was picked to be rich in strong results.
# Test system: Leishmania donovani
# Test: Leishmania intramacrophage assay
# Format: functional, organism-based
# Parameters: scale not given: in the data most compounds retested in dose-response had high values
compound,measurement,setting,value
Cc1ccc(F)c(OC2(C(=O)O)CCN(C(=O)C3CCCC3)CC2)c1,Percent Effect,"30.3 µM, […]",24.64%
CCOC(C)c1nc(CN2CCN(Cc3cccnc3)CC2)cs1 (stereo unspecified),Percent Effect,"30.3 µM, […]",14.45%
Cc1nc(CN2C[C@@H]3CN(c4ncc(F)cn4)C[C@@H]3C2=O)cs1.O=C(O)C(F)(F)F,Percent Effect,"30.3 µM, […]",0.4282%
CN1CCC(N(CCc2ccccc2)C(=O)c2ccc(CO)cc2)CC1,Percent Effect,"30.3 µM, […]",30.31%
CN1CCC(N(CCc2ccccc2)C(=O)c2ccoc2)CC1,Percent Effect,"30.3 µM, […]",23.03%
CN1CCC(N(CCc2ccccc2)C(=O)c2cc[nH]c2)CC1,Percent Effect,"30.3 µM, […]",69.36%
C[C@H]1C(=O)NC[C@H]2CN(Cc3cccc(F)c3)C[C@H]21.O=C(O)C(F)(F)F,Percent Effect,"30.3 µM, […]",4.969%
Cc1cc(CN(C)C(=O)C2CCCN(C(N)=O)C2)no1 (stereo unspecified),Percent Effect,"30.3 µM, […]",-0.7168%
Cn1ncc(NCc2cccc(COC(C)(C)C)c2)c(Cl)c1=O,Percent Effect,"30 µM, 30.03 µM",51.11%
COc1cccc(CNc2cnn(C)c(=O)c2Cl)c1,Percent Effect,"30 µM, 30.03 µM",34.79%
CC(C)OCc1cccc(CNc2cnn(C)c(=O)c2Cl)c1,Percent Effect,30 µM,21.9%
COc1ccc(CNc2cnn(C)c(=O)c2Cl)cc1,Percent Effect,30 µM,56.65%
Cn1ncc(NCc2cc(F)cc(F)c2)c(Cl)c1=O,Percent Effect,"30 µM, 30.03 µM",2.406%
Cn1ncc(NCc2cccc(F)c2)c(Cl)c1=O,Percent Effect,30 µM,13.08%
COc1ncccc1CN1CC[C@]2(C[C@@H](OCc3ccccn3)CO2)C1.O=C(O)C(F)(F)F.O=C(O)C(F)(F)F.O=C(O)C(F)(F)F,Percent Effect,"30.3 µM, […]",-3.573%
Nc1nnnn1NCc1cccc(Cl)c1Cl,Percent Effect,"30.3 µM, […]",4.224%
O=C(CCc1ccsc1)N1CCCC(n2cncn2)C1 (stereo unspecified),Percent Effect,30 µM,18.97%
Cc1nccn1C1CCCN(C(=O)c2cccc(OCC(N)=O)c2)C1 (stereo unspecified),Percent Effect,30 µM,14.8%
COc1nccnc1N1CCC2(CC1)[C@H](O)C[C@@H]2OCCN(C)C,Percent Effect,"30.3 µM, […]",13.35%
c1cc(-c2nc3c(c(NCCn4ccnn4)n2)CCNCC3)ccn1,Percent Effect,"30.3 µM, […]",24.72%
O=C(Nc1cccc(F)c1)NC1CCN(Cc2ccncc2)CC1,Percent Effect,"30.3 µM, […]",20.9%
c1csc(CCNc2nc(-c3ccncc3)nc3c2CCNCC3)c1,Percent Effect,"30.3 µM, […]",9.747%
Cl.NC1CCc2nc(-c3ccncc3)nc(Nc3cccc(F)c3)c2C1 (stereo unspecified),Percent Effect,"30.3 µM, […]",64.39%
Cc1sc2c(C3CCNCC3)nc(Nc3cccc(F)c3)n2c1C.Cl,Percent Effect,"30.3 µM, […]",-10.63%
CNC(=O)c1cccc(CN2CCC(N(C)Cc3noc(C)n3)C2)c1 (stereo unspecified),Percent Effect,"30.3 µM, […]",-22.53%
CNc1cc(C2CCCN(S(=O)(=O)c3cn[nH]c3)C2)ccn1 (stereo unspecified),Percent Effect,"30.3 µM, […]",9.494%
CCN1CCN(C2CCN(Cc3c(C)noc3C)CC2)C1=O,Percent Effect,"30 µM, 30.03 µM",32.64%
CN(C)c1nc(N)nc(CN2CCCC2c2cccs2)n1 (stereo unspecified),Percent Effect,"30.3 µM, […]",87.57%
Cc1cccc(C2CCCN2Cc2nc(N)nc(N(C)C)n2)c1C (stereo unspecified),Percent Effect,"30.3 µM, […]",37.96%
CN(C)c1nc(N)nc(CN2CCCC(c3ccccc3)CC2)n1 (stereo unspecified),Percent Effect,"30.3 µM, […]",6.795%
Cc1nc(CN2CCCC2c2ccsc2)nc2ccccc12 (stereo unspecified),Percent Effect,"30 µM, 30.03 µM",47.19%
CCCc1noc(CN2CCCC2c2ccsc2)n1 (stereo unspecified),Percent Effect,"30 µM, 30.03 µM",16.77%
CN(C)c1nc(N)nc(CN2CCCC2c2ccsc2)n1 (stereo unspecified),Percent Effect,"30.3 µM, […]",83.34%
OC1(CNCCc2csc(-c3cccnc3)n2)CCNC1 (stereo unspecified),Percent Effect,"30.3 µM, […]",17.55%
CN1CCn2c(-c3cccc(F)c3)cnc2C12CCN(CC1CC1)CC2.O=C(O)C(F)(F)F.O=C(O)C(F)(F)F.O=C(O)C(F)(F)F,Percent Effect,"30.3 µM, […]",7.679%
Cc1nc(CCNc2ccc(-c3nc(C)c(C)c(=O)[nH]3)cn2)cs1,Percent Effect,"30.3 µM, […]",-24.43%
Cc1nc(-c2ccc(NCCc3ccc(O)cc3)nc2)[nH]c(=O)c1C,Percent Effect,"30.3 µM, […]",67.3%
CCc1cc(=O)[nH]c(-c2ccc(NCCc3ccc(O)cc3)nc2)n1,Percent Effect,"30.3 µM, […]",10.3%
CCOCC1c2c(cnn2CC2CC2)CCN1C(=O)c1ccncn1.O=C(O)C(F)(F)F (stereo unspecified),Percent Effect,"30.3 µM, […]",-17.31%
Cc1c(C(=O)NS(=O)(=O)c2ccc(F)cc2)cnn1CC(C)C,Percent Effect,"30.3 µM, […]",-23.8%
Cn1ncc2c(N3CCS(=O)(=O)CC3)nc(-c3cccnc3)nc21,Percent Effect,"30.3 µM, […]",31.77%
Cn1ncc2c(N3CCC3)nc(-c3ccncc3)nc21,Percent Effect,"30.3 µM, […]",7.019%
CC(C)N1CCCN(c2nc(-c3cccnc3)nc3c2cnn3C)CC1,Percent Effect,"30.3 µM, […]",93.98%
COc1ccccc1-c1csc(NC(=O)N2CCN(C)CC2C)n1 (stereo unspecified),Percent Effect,"30.3 µM, […]",9.878%
CCc1ccccc1CN1CC[C@@]2(O)CCN(S(=O)(=O)N(C)C)C[C@H]2C1,Percent Effect,"30.3 µM, […]",-14.75%
CCN(C)S(=O)(=O)NCC1CCCN(Cc2ccccc2F)C1 (stereo unspecified),Percent Effect,"30.3 µM, […]",-11.05%
O=C(c1cc(Cl)cc(Cl)c1)N1CCN(c2nccs2)CC1,Percent Effect,"30 µM, 30.03 µM",30.43%
O=C(c1ccc(O)c(Cl)c1)N1CCN(c2nccs2)CC1,Percent Effect,"30.3 µM, […]",64.57%
Nc1ncc(C(=O)N2CCN(c3nccs3)CC2)cc1Cl,Percent Effect,"30.3 µM, […]",-4.984%
CN(Cc1ccccc1F)C(C(N)=O)c1ccccc1 (stereo unspecified),Percent Effect,"30.3 µM, […]",11.08%
CC(C(N)=O)N(C)Cc1ccccc1C(F)(F)F (stereo unspecified),Percent Effect,"30.3 µM, […]",-40.32%
CN(Cc1ccccc1C(F)(F)F)C(C(N)=O)c1ccccc1 (stereo unspecified),Percent Effect,"30.3 µM, […]",68.32%
Fc1ccc(Sc2ccccc2CNC2=NCCN2)cc1.I,Percent Effect,"30.3 µM, […]",50.51%
I.c1ccc(Sc2ccc3c(c2)OCO3)c(CNC2=NCCN2)c1,Percent Effect,"30.3 µM, […]",21.74%
Fc1ccccc1Sc1ccccc1CNC1=NCCN1.I,Percent Effect,"30.3 µM, […]",29.36%
Cc1nnc([C@@H]2C[C@H]3CN(C(=O)c4sccc4C)C[C@H]3O2)[nH]1,Percent Effect,"30.3 µM, […]",16.44%
CN(Cc1cccnc1)[C@@H]1CN(C(=O)CC2CC2)[C@@H]2CCCO[C@H]12.O=C(O)C(F)(F)F.O=C(O)C(F)(F)F,Percent Effect,"30.3 µM, […]",-10.3%
CN(Cc1cccnc1)[C@@H]1CN(C(=O)c2ccno2)[C@@H]2CCCO[C@H]12.O=C(O)C(F)(F)F.O=C(O)C(F)(F)F,Percent Effect,"30.3 µM, […]",75.56%
CN(Cc1cccnc1)[C@@H]1CN(C(=O)c2ccoc2)[C@@H]2CCCO[C@H]12.O=C(O)C(F)(F)F.O=C(O)C(F)(F)F,Percent Effect,"30.3 µM, […]",-5.312%
Cn1ccnc1-c1noc(NCc2ccc(Cl)cc2)n1,Percent Effect,"30.3 µM, […]",-1.294%
Cc1cc(C)nc(NC(=O)NCCCSc2nncn2C)n1,Percent Effect,"30.3 µM, […]",12.59%
O=C(O)c1c(Cl)ncn1-c1ccccc1,Percent Effect,"30.3 µM, […]",42.23%
O=C(O)c1c(Cl)ncn1-c1cccc2ccccc12,Percent Effect,"30.3 µM, […]",32.69%
Cc1ccccc1-n1cnc(Cl)c1C(=O)O,Percent Effect,"30.3 µM, […]",51.36%
CN(C)C1CCC2(CCN(Cc3nccn3C)CC2)c2ccccc21.O=C(O)C(F)(F)F.O=C(O)C(F)(F)F (stereo unspecified),Percent Effect,"30.3 µM, […]",15.24%
c1cncc(CN2CCC(NCCc3ccc4c(c3)OCO4)CC2)c1,Percent Effect,"30.3 µM, […]",21.95%
COc1cccc(-c2cc(C(=O)NCCCn3nc(C)cc3C)[nH]n2)c1,Percent Effect,"30.3 µM, […]",35.19%
COc1cccc(-c2cc(C(=O)NCCCC(F)(F)F)[nH]n2)c1,Percent Effect,"30.3 µM, […]",24.25%
COc1cccc(-c2cc(C(=O)NCCCn3cnnc3)[nH]n2)c1,Percent Effect,"30.3 µM, […]",50.06%
Cc1cc(C)c2c(c1)C(CC(=O)O)C(=O)N2 (stereo unspecified),Percent Effect,"30.3 µM, […]",12.49%
Cc1ccc2nc(C)c(C)c(C(=O)NCCCn3ccnn3)c2c1,Percent Effect,"30.3 µM, […]",16%
CC(C)(C)c1n[nH]c(C2CN(Cc3nnc(C4CC4)o3)CCO2)n1 (stereo unspecified),Percent Effect,30 µM,6.806%
Cc1cc(C(=O)N2C[C@@H](CN(C)CCN(C)C)[C@@H](CO)C2)nc(C)n1,Percent Effect,"30.3 µM, […]",0.2814%
COc1ccc2cc(C(=O)N3CCCCC3CC(N)=O)[nH]c2c1 (stereo unspecified),Percent Effect,"30 µM, 30.03 µM",4.026%
NC(=O)CN1CCC(NC(=O)Nc2nccs2)CC1,Percent Effect,"30 µM, 30.03 µM",-0.9986%
CC(CNCc1ccncc1)Oc1ccccn1.Cl (stereo unspecified),Percent Effect,"30 µM, 30.03 µM",6.303%
Cc1c(C)n(CC(O)CN2CCOCC2)c2c(Cl)cccc12.Cl (stereo unspecified),Percent Effect,"30.3 µM, […]",-3.857%
Cc1c(C)n(CC(O)CN2CCCCCC2)c2c(Cl)cccc12 (stereo unspecified),Percent Effect,"30.3 µM, […]",-13.19%
Cc1c(C)n(CC(O)CN2CCN(CCO)CC2)c2c(Cl)cccc12.Cl (stereo unspecified),Percent Effect,"30.3 µM, […]",50.22%
O=C(C1CCOCC1)N1CC[C@H](O)[C@@H]1Cc1cccnc1,Percent Effect,"30.3 µM, […]",25.33%
Cc1noc(C)c1CN(C)c1ncnc2onc(C)c12,Percent Effect,"30.3 µM, […]",-10.33%
O=C(c1cscn1)N1C[C@H](OCc2cccnc2)[C@H]2COC[C@H]21,Percent Effect,"30.3 µM, […]",-0.3632%
COc1cccc(C(C(=O)O)N2CCC(Cn3cccn3)CC2)c1OC (stereo unspecified),Percent Effect,"30.3 µM, […]",3.274%
COc1c(Cl)cccc1NCc1csc(C)n1,Percent Effect,"30.3 µM, […]",-4.371%
COc1c(Cl)cccc1NCc1csc(NC(C)=O)n1,Percent Effect,"30.3 µM, […]",71.24%
CNc1nc(CNC(=O)Nc2cccc(Cl)c2OC)cs1,Percent Effect,30 µM,28.86%
CCc1ccc(C(=O)N2CCCC2c2c(C)nn(C)c2OC)o1 (stereo unspecified),Percent Effect,"30.3 µM, […]",16.94%
O=C(c1ccccn1)N1C[C@@H]2CC[C@H](C1)N(C(=O)Cc1cccs1)C2,Percent Effect,"30.3 µM, […]",-16.24%
COc1ccccc1-c1ccnc2nc(N3CCCCC3)[nH]c(=O)c12,Percent Effect,"30.3 µM, […]",64.29%
COc1ccc(-c2ccnc3nc(N4CCCC4)[nH]c(=O)c23)cc1OC,Percent Effect,"30.3 µM, […]",26.43%
COc1ccc(-c2ccnc3nc(N4CCCCC4)[nH]c(=O)c23)cc1,Percent Effect,"30.3 µM, […]",8.173%
CCCN1CCCC1Cn1nc(C)cc1C (stereo unspecified),Percent Effect,30 µM,21.44%
O=S(=O)(c1ccccc1Br)N1CCC2(CC1)OCCS2,Percent Effect,"30.3 µM, […]",-12.48%
OCCN1CCN(CC(O)c2ccc(OC(F)(F)F)cc2)CC1 (stereo unspecified),Percent Effect,"30.3 µM, […]",19.69%
COCCN1CCN(CC(O)c2ccc(OC(F)(F)F)cc2)CC1 (stereo unspecified),Percent Effect,"30.3 µM, […]",52.28%
CCCN1CCN(CC(O)c2ccc(OC(F)(F)F)cc2)CC1 (stereo unspecified),Percent Effect,"30.3 µM, […]",27.81%
Cc1nc(CCN(C)C(=O)CN2CCCCCC2)no1,Percent Effect,"30.3 µM, […]",28.54%
CC(C)(C)NC(=O)NC(=O)CNc1c(F)cccc1N1CCCC1,Percent Effect,"30.3 µM, […]",14.38%
Cn1nc2c(cc1=O)CN(c1ncnc3ccsc13)CC2,Percent Effect,"30.3 µM, […]",15.92%
CCCn1nc2c(cc1=O)CN(c1ncnc3ccsc13)CC2,Percent Effect,"30.3 µM, […]",56.14%
CCn1nc2c(cc1=O)CN(c1ncnc3ccsc13)CC2,Percent Effect,"30.3 µM, […]",42.12%
